{"source": "PubChem BioAssay AID449762", "about": "(Southern Research Specialized Biocontainment Screening …, 2010)", "note": "Screen size: about 330,000 compounds; about 1,900 (0.58%) were called active. Inconclusive results (about 4%) are left out. Rule as the data show it: inconclusive = inhibition above about 70% without an active follow-up result; inactive = below that. The list is a sample of the results. Measured potencies and affinities stand elsewhere. Where a SMILES comes first, the peptide text is derived from it. [ ]: non-standard residue; d: D form. The star is where a group is joined. ξ: configuration not given here. Cbz = O=C(OCc1ccccc1)*; ξS = NC(CO)C(=O)O", "data": [{"experiment": "M. tuberculosis growth inhibition, HTS (AID 449762);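 also: bacterial growth assessed after seven days of incubation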", "conditions": "M. tuberculosis H37Rv growth inhibition, 7H9 media; at 25 µM; stronger effect = higher value", "values": [{"smiles": "CCCCC(=O)Nc1cccc(-c2nn3c(C)nnc3s2)c1", "inhibition": "8.49% (inactive)"}, {"smiles": "O=C1NN(c2cccc(Br)c2)C(=O)/C1=C\\c1ccc(O)cc1", "inhibition": "1.89% (inactive)"}, {"smiles": "Cc1cc(/C=C2/C(=O)NN(c3ccccc3)C2=O)c(C)n1-c1ccc(O)cc1", "inhibition": "5.28% (inactive)"}, {"smiles": "CN(CC1COc2ccccc2O1)C(=S)NC1CCCCC1", "note": "(stereo unspecified)", "inhibition": "-4.56% (inactive)"}, {"smiles": "Cc1nn(Cc2ccc(C(=O)NN)o2)c(C)c1Cl", "inhibition": "-6.65% (inactive)"}, {"smiles": "COc1cc(/C=N\\NC(=O)c2ccc(Cn3nc([N+](=O)[O-])c(Cl)c3C)o2)ccc1O", "inhibition": "-5.71% (inactive)"}, {"smiles": "Cc1c(Cl)c([N+](=O)[O-])nn1Cc1ccc(C(=O)N/N=C\\c2ccccn2)o1", "inhibition": "0.01% (inactive)"}, {"smiles": "Cc1ccc(CNC(=O)c2ccc(Cn3nc(C)c(Cl)c3C)o2)cc1", "inhibition": "-10.1% (inactive)"}, {"smiles": "COc1ccc(NC(=O)C(C)N(C)Cc2ccc3ccccc3c2)cc1", "note": "(stereo unspecified)", "inhibition": "0.65% (inactive)"}, {"smiles": "NC(N)=NCCCC(NC(=O)c1ccccc1)C(=O)Nc1ccc2ccccc2c1", "note": "(stereo unspecified)", "inhibition": "69.1% (inactive)"}, {"smiles": "O=C(CSc1ccc2nnc(-c3ccc(F)cc3)n2n1)NCc1ccco1", "inhibition": "-4.01% (inactive)"}, {"smiles": "CC1(C)C([N+](=O)[O-])C(c2ccc(Cl)cc2)NC(c2ccc(Cl)cc2)C1[N+](=O)[O-]", "note": "(stereo unspecified)", "inhibition": "61.2% (inactive)"}, {"smiles": "CCOc1ccc(NC(=O)CSc2ccc3nnc(-c4cccnc4)n3n2)cc1", "inhibition": "-11.5% (inactive)"}, {"smiles": "CCN(CC)C(=S)Nc1ccc(Cl)c(Cl)c1", "inhibition": "7.74% (inactive)"}, {"smiles": "O=C(Cc1ccccc1)NNC(=O)Nc1ccc(Cl)c(Cl)c1", "inhibition": "9.99% (inactive)"}, {"smiles": "Cc1ccc2nc(CSc3nnc(-c4ccncc4)n3C)cc(=O)n2c1", "inhibition": "-4.97% (inactive)"}, {"smiles": "CCc1nc(SCc2nnc(-c3ccc(C)cc3)o2)c2c(C)c(C)sc2n1", "inhibition": "-15.8% (inactive)"}, {"smiles": "O=C1NCC(c2ccccc2)C1C(=O)N/N=C\\c1ccc(-c2cccc(Cl)c2Cl)o1", "note": "(stereo unspecified)", "inhibition": "24.5% (inactive)"}, {"smiles": "O=C1NCC(c2ccccc2)C1C(=O)N/N=C/c1ccc(Cl)s1", "note": "(stereo unspecified)", "inhibition": "-0.33% (inactive)"}, {"smiles": "COCCNC(=O)C1CC2Cn3c(nc4cc(Cl)c(Cl)cc43)C2N1C", "note": "(stereo unspecified)", "inhibition": "2.07% (inactive)"}, {"smiles": "O=C(NCC1CCCO1)c1cc([N+](=O)[O-])ccc1N1CCC(Cc2ccccc2)CC1", "note": "(stereo unspecified)", "inhibition": "32.2% (inactive)"}, {"smiles": "CCNC(=O)C(Cc1ccccc1)NC(=O)OCc1ccccc1", "note": "(stereo unspecified)", "inhibition": "-4.3% (inactive)"}, {"smiles": "CCOC(=O)CNC(=O)C(CO)NC(=O)OCc1ccccc1", "note": "(stereo unspecified) (Cbz-[ξS]-Gly-OEt)", "inhibition": "5.25% (inactive)"}, {"smiles": "COc1cc(OC)cc(C(=O)N[C@H](C(=O)Nc2ccc(NC(C)=O)cc2)C(C)C)c1", "inhibition": "-0.98% (inactive)"}, {"smiles": "O=c1c(Cc2ccccc2)c(O)ccn1Cc1ccc2c(c1)OCO2", "inhibition": "3.04% (inactive)"}, {"smiles": "O=C(Nc1cc(=O)[nH]c2nc(-c3ccccc3)nn12)c1ccc(Cl)cc1", "inhibition": "-2.49% (inactive)"}, {"smiles": "O=C(Nc1cc(=O)[nH]c2ncnn12)c1ccco1", "inhibition": "-17.4% (inactive)"}, {"smiles": "COCCN(C(=O)COC(=O)/C=C/c1ccc(C)o1)c1c(N)n(Cc2ccccc2)c(=O)[nH]c1=O", "inhibition": "-11.7% (inactive)"}, {"smiles": "COc1cccc2c1OCC(C(=O)O)C2", "note": "(stereo unspecified)", "inhibition": "-0.01% (inactive)"}, {"smiles": "COc1ccccc1N1CCN(C(=O)C2CC=CCC2C(=O)O)CC1", "note": "(stereo unspecified)", "inhibition": "-1.32% (inactive)"}, {"smiles": "Cc1ccc(C)c(NNC(=O)C(=O)NNc2cc(C)ccc2C)c1", "inhibition": "52.8% (inactive)"}, {"smiles": "Cc1ccc(C)c(NC(=S)N(C)C)c1", "inhibition": "1.85% (inactive)"}, {"smiles": "O=C(Nc1cccc(S(=O)(=O)N2CCCCC2)c1)c1ccc2ncsc2c1", "inhibition": "-3.33% (inactive)"}, {"smiles": "CC(=O)c1cccc(NC(=O)c2ccc(S(=O)(=O)N3CCCCC3)cc2)c1", "inhibition": "-2.95% (inactive)"}, {"smiles": "COc1ccc(N(C(=O)Cn2cnc3ccccc32)C(C(=O)NC2CCCCC2)c2ccccc2)cc1", "note": "(stereo unspecified)", "inhibition": "0.85% (inactive)"}, {"smiles": "COc1ccc(NS(=O)(=O)c2cccc(NC(=O)CNC(C)=O)c2)cc1", "inhibition": "3.07% (inactive)"}, {"smiles": "Cc1ccc(C(O)c2nc3ccccc3n2C)cc1", "note": "(stereo unspecified)", "inhibition": "6.67% (inactive)"}, {"smiles": "CN1C(=O)Cn2c1nc1ccccc12", "inhibition": "6.02% (inactive)"}, {"smiles": "Cc1cccc(C)c1NC(=S)N(CCN(C)C)C(C)c1ccccn1", "note": "(stereo unspecified)", "inhibition": "-5.58% (inactive)"}, {"smiles": "CN(Cc1cccs1)C(=O)CCc1c[nH]c2ccccc12", "inhibition": "4.68% (inactive)"}, {"smiles": "COC(=O)c1ccc(CSc2ncnc3ccccc23)o1", "inhibition": "-4.26% (inactive)"}, {"smiles": "COC(=O)c1ccc(CSc2nc(C(F)F)cc(C)c2C#N)o1", "inhibition": "-2.24% (inactive)"}, {"smiles": "O=C(NNc1ncnc2ccccc12)c1cccc(Cl)c1", "inhibition": "-0.01% (inactive)"}, {"smiles": "CN(Cc1cccc(F)c1)C(=O)c1cccc(S(=O)(=O)N2CCN(Cc3ccccc3)CC2)c1", "inhibition": "-18.2% (inactive)"}, {"smiles": "Cc1ccc(CNC(=O)c2ccc(NC(=O)C3=CSCCO3)cc2)cc1", "inhibition": "-1.39% (inactive)"}, {"smiles": "O=C(Nc1ccc(C(=O)NCc2ccc(F)cc2)cc1)C1=CSCCO1", "inhibition": "-4.67% (inactive)"}, {"smiles": "Cc1nc(-c2ccc(Cl)cc2)sc1C1(C)CC(c2ccc(Cl)cc2)=NO1", "note": "(stereo unspecified)", "inhibition": "0.85% (inactive)"}, {"smiles": "Cc1nc(-c2ccccc2)sc1C1(C)CC(c2ccc(C#N)cc2)=NO1", "note": "(stereo unspecified)", "inhibition": "-2.7% (inactive)"}, {"smiles": "c1ccc(-c2cc3ccccc3cn2)cc1", "inhibition": "12.7% (inactive)"}, {"smiles": "Cc1cnc(NC2=NCCC2)s1", "inhibition": "4.98% (inactive)"}, {"smiles": "CCCNC(=O)c1ccc(COc2ccc(C(C)(C)C)cc2)o1", "inhibition": "1.87% (inactive)"}, {"smiles": "COc1ccccc1NC(=O)c1nn(-c2ccccc2)ccc1=O", "inhibition": "5.5% (inactive)"}, {"smiles": "CN(CC(=O)NC(=O)NCc1ccco1)Cc1nc2ccccc2c(=O)[nH]1", "inhibition": "-5.09% (inactive)"}, {"smiles": "O=C(OC(C(=O)NCc1ccc2c(c1)OCO2)c1ccccc1F)c1ccco1", "note": "(stereo unspecified)", "inhibition": "2.01% (inactive)"}, {"smiles": "C/C(CC(=O)Nc1ccc2c(c1)OCCO2)=N\\NC(=O)c1ccccc1Cl", "inhibition": "5.1% (inactive)"}, {"smiles": "COc1ccccc1C(=O)N/N=C(\\C)CC(=O)Nc1ccc2c(c1)OCCO2", "inhibition": "1.17% (inactive)"}, {"smiles": "CC(C)(C)c1ccc(C(=O)NCCCNC(=O)c2ccccn2)cc1", "inhibition": "8.46% (inactive)"}, {"smiles": "COC(=O)c1c(NC(=O)CCC(=O)O)sc2c1CCCCC2", "inhibition": "19.9% (inactive)"}, {"smiles": "Nc1nc(Nc2ccccc2)nc(NC2CCCCC2)c1[N+](=O)[O-]", "inhibition": "29.1% (inactive)"}, {"smiles": "COc1ccc(OC)c(Nc2nc(N)c([N+](=O)[O-])c(NC3CCCCC3)n2)c1", "inhibition": "-3.37% (inactive)"}, {"smiles": "COc1ccc(OC)c(S(=O)(=O)N2CCN(C(=O)CCc3ccccc3)CC2)c1", "inhibition": "-9.07% (inactive)"}, {"smiles": "Cc1cccc(C(=O)O/N=C2/CC3CCC2(C)C3(C)C)c1", "note": "(stereo unspecified)", "inhibition": "5.89% (inactive)"}, {"smiles": "CC12CCC(C/C1=N\\N=C1\\NC(=O)/C(=C\\c3cccc(Br)c3)S1)C2(C)C", "note": "(stereo unspecified)", "inhibition": "21.6% (inactive)"}, {"smiles": "COc1ccc(CC(=O)O/N=C(\\N)Cc2ccc(OC)c(OC)c2)cc1", "inhibition": "2.93% (inactive)"}, {"smiles": "O=C1c2ccccc2CN1C(CO)Cc1ccccc1", "note": "(stereo unspecified)", "inhibition": "-7.4% (inactive)"}, {"smiles": "COCCNC(=S)N/N=C(\\C)CCc1ccc2c(c1)OCO2", "inhibition": "8.49% (inactive)"}, {"smiles": "C/C(CCc1ccc2c(c1)OCO2)=N\\NC(=O)c1ccccc1", "inhibition": "1.21% (inactive)"}, {"smiles": "O=C(N/N=C/c1ccccc1OC(=O)N1CCOCC1)c1cccs1", "inhibition": "25.5% (inactive)"}, {"smiles": "COc1ccc(NS(=O)(=O)c2cccc(C(=O)Nc3cccc(C(=O)O)c3)c2)cc1", "inhibition": "-7.77% (inactive)"}, {"smiles": "COc1cc(/C=N/NC(=O)COc2ccccc2C)ccc1OC(=O)c1cccs1", "inhibition": "-7.68% (inactive)"}, {"smiles": "CCOc1cc(/C=N/NC(=O)COc2ccc(C)cc2)ccc1OC(=O)c1cccs1", "inhibition": "8.62% (inactive)"}, {"smiles": "COC(=O)c1cc(S(=O)(=O)Nc2nn(C)c3ccccc23)oc1C", "inhibition": "1.72% (inactive)"}, {"smiles": "COCCN(C(=O)COC(=O)CSc1ccc2ccccc2c1)c1c(N)n(Cc2ccccc2)c(=O)[nH]c1=O", "inhibition": "0.46% (inactive)"}, {"smiles": "C=CCNC(=O)c1onc(CSc2ccncc2)c1C(=O)NCC=C", "inhibition": "-11.3% (inactive)"}, {"smiles": "Cc1ccc(S(=O)(=O)n2nc(C)c(S(=O)(=O)N3CCOCC3)c2C)cc1", "inhibition": "-4.96% (inactive)"}, {"smiles": "O=C(c1cnn2c(C(F)(F)F)cc(-c3ccccc3)nc12)N1CCCCC1c1cccnc1", "note": "(stereo unspecified)", "inhibition": "61.7% (inactive)"}, {"smiles": "Cc1ccc(-c2cc(C(F)(F)F)n3ncc(C(=O)N4CCCCC4c4cccnc4)c3n2)cc1", "note": "(stereo unspecified)", "inhibition": "-0.42% (inactive)"}, {"smiles": "CC(C)N(C(=O)[C@H]1CC(CC(=O)NCC23CC4CC(CC(C4)C2)C3)C(=O)N2CCc3c([nH]c4ccccc34)[C@]12C)C(C)C", "note": "(stereo partly specified)", "inhibition": "69.1% (inactive)"}, {"smiles": "C[C@]12c3[nH]c4ccccc4c3CCN1C(=O)C(CC(=O)NCC13CC4CC(CC(C4)C1)C3)C[C@@H]2C(=O)N1CCCCC1", "note": "(stereo partly specified)", "inhibition": "21.5% (inactive)"}, {"smiles": "COc1cc([N+](=O)[O-])ccc1NC(=O)NCc1ccco1", "inhibition": "-4.54% (inactive)"}, {"smiles": "COc1ccccc1CNC(=O)c1c(-c2ccccc2)nn(-c2ccccc2)c1C", "inhibition": "6.07% (inactive)"}, {"smiles": "CC(=O)c1c(N2CCOCC2)[nH]c(-c2ccccc2)nc1=S", "inhibition": "43.5% (inactive)"}, {"smiles": "CC(=O)c1c(N2CCN(Cc3ccccc3)CC2)[nH]c(-c2ccccc2)nc1=S", "inhibition": "-2.96% (inactive)"}, {"smiles": "CC(C)[C@H](NC(=O)[C@@H]1Cc2ccccc2CN1C(=O)OC(C)(C)C)C(=O)NCc1ccco1", "inhibition": "2.19% (inactive)"}, {"smiles": "COc1ccc([N+](=O)[O-])cc1NS(=O)(=O)c1cccc(C(=O)OC2CCOC2=O)c1", "note": "(stereo unspecified)", "inhibition": "-6.35% (inactive)"}, {"smiles": "O=C(NCCc1csc(-c2cccnc2)n1)c1ccccc1", "inhibition": "-11.6% (inactive)"}, {"smiles": "O=C1CN(C(=O)OCc2ccccc2)c2ccccc2N1", "inhibition": "-1.7% (inactive)"}, {"smiles": "CN(c1ccccc1)S(=O)(=O)c1ccc(Cl)c(C(=O)NCc2ccccc2CN2CCCC2)c1", "inhibition": "-5.7% (inactive)"}, {"smiles": "O=C(NCc1ccccc1CN1CCCC1)c1cccc(S(=O)(=O)N2CCCC2)c1", "inhibition": "-11.2% (inactive)"}, {"smiles": "CC1CCCCC1NC(=O)c1cc(=O)[nH]c2ccccc12", "note": "(stereo unspecified)", "inhibition": "-4.11% (inactive)"}, {"smiles": "CC1CCCCC1NC(=O)c1ccc2c(c1)OCCO2", "note": "(stereo unspecified)", "inhibition": "8.58% (inactive)"}]}]}
